# This is a sample that favours compounds with a hit; in the whole collection about 7.2% have one here.
# Lassa entry inh: Lassa virus entry inhibition | AID 540256 | Lassa virus pseudotype entry inhibition, cell reporter | Potency, µM (top dose mostly 37.9 µM), without a hit: at the highest dose activity change, negative = inhibition, hits mostly inhibitors | hit rate 1.2% among 300,000; calls by dose curve; tested in HEK293 cells; note: nearly all actives have a fitted effect of over 50% in size
# RE007 growth inh: less growth of the S. pombe RE007 Vpr strain; S. pombe RE007 Vpr strain, BacTiter-Glo ATP luminescence, 24 h; hit rate 0.21% among 360,000; AID 651644; Potency, µM (doses to about 92.2 µM), for inactives: at the top dose activity change, negative = less growth, usual class: inhibitors; active = well fitted falling curve with a large enough effect; inconclusive = small, poorly fitted or top-dose-only effect; inactive = no such curve, though single readings can be large or run the other way; note: nearly all actives have a fitted effect of over 50% in size
#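 Fission yeast RE007 carrying one integrated HIV-1 vpr copy, seeded at OD 0.01 in PMG+AL medium with 23 nL pinned compound. Grown 24 h at 30 degrees; viability read by BacTiter-Glo luminescence after 5 min.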
# FMDV antiviral: antivirals against foot and mouth disease virus; Potency, µM (series often up to 57.9 µM), for inactives: top-dose activity change, negative = inhibition, most hits filed as inhibitors; FMDV antiviral cell-based qHTS; hit rate 1.2% among 410,000; calls by dose curve; tested in HEK293T cells; note: read-out not given here; nearly all actives have a fitted effect of over 45% in size
# Sm TGR block: blocks Schistosoma mansoni thioredoxin glutathione reductase | hit rate 3% among 360,000 | purified TGR, DTNB reduction, TNB absorbance 405 nm | Q962Y6 | Potency, µM (titrated, usually from 114 µM), inactives show at the highest dose activity change, negative = inhibition, actives largely listed as inhibitors; note: nearly all actives have a fitted effect of over 60% in size
#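 TGR 20 nM + NADPH 100 uM (dispensed conc.), cpd preinc 15 min RT; start with NADPH (500 uM addition) then DTNB (15 mM addition). Kinetic TNB absorbance, 405 nm filter. Four-parameter Hill fit across titration.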
# HCV inhibitor: inhibitors of hepatitis C virus infection; Huh7.5.1 HCVcc-Cre infection, luciferase reporter, 44 h; Potency, µM (series often up to 41.8 µM), for inactives: at the top dose activity change, negative = inhibition, actives largely listed as inhibitors; hit rate 3.4% among 340,000; AID 651820
#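 1,000 cells/well; 4 h culture; + compound; + HCVcc-Cre (~0.5 moi); 44 h; luciferase substrate, RT 15 min; read 15 sec.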
# Marburg entry inh: inhibitors of Marburg virus binding or cell entry; hit rate 1.8% among 300,000; Potency, µM (top dose mostly 37.8 µM), without a hit: at the highest dose activity change, negative = inhibition, usual class: inhibitors; Marburg virus pseudotyped entry inhibition, cell reporter; calls by dose curve; tested in HEK293 cells
# * = called active by the depositor; ? = inconclusive; · = not tested or not shown; ! = not confirmed by another sample; [ ] = dose if it differs, or a comment. Unless noted, calls come from the whole dose curve; as a rule, active = well fitted curve in the direction sought with a large enough effect; inconclusive = small, poorly fitted or top-dose-only effect, or another doubt; inactive = no such curve, though single readings can be large; an effect the other way counts as inactive or inconclusive. % is set by controls: 0 for no effect and ±100 for the full control effect; potency is the fitted concentration of half-maximal effect.
SMILES,Lassa entry inh,RE007 growth inh,FMDV antiviral,Sm TGR block,HCV inhibitor,Marburg entry inh
CCCNC(=O)C1CC(c2cccc(F)c2)=NO1 (configuration not stated),·,3%,10%,11%,13%,·
CCOc1ccc(N(CC(=O)Nc2cccc(Cl)c2)S(=O)(=O)c2c(C)noc2C)cc1,·,-7%,?,-1%,13µM*,-4%
COc1ccc(-c2nc(CS(=O)CC(=O)NC3CCC(C)CC3)c(C)o2)cc1OC (configuration not stated),·,-2%,13%,35µM*,-7%,·
CC(=O)c1ccc(OCC(=O)N2CCCC2c2ccc3c(c2)OCCCO3)cc1 (configuration not stated),10%[46.1 µM],2%,-13%,·,-3%,1%[46.1 µM]
O=[N+]([O-])c1cc(S(=O)(=O)NCCCN2CCOCC2)ccc1Cl,?,13%,-5%,45µM*,10µM*,?
CCN(CC)S(=O)(=O)c1cccc(C(=O)Nc2ccc(C#N)cc2)c1,?,1%,25µM*,4%,?,-23%
COc1ccc(OC)c(NC(=O)c2cccc(N3C(=O)C4C5C=CC(C6CC56)C4C3=O)c2)c1 (configuration not stated),·,-6%,25µM*,3%,?,·
O=C(O)COc1ccc(/C=C/C(=O)c2ccc3ccccc3c2)cc1,?,24%,?,0%,2%,22%[46.1 µM]
COc1ccc(-c2c(C)nn3c(C)cc(C)nc23)cc1,6%,-15%,-27%,3%,11µM*,13%
Cc1cc(C(=O)CSc2nnc(-c3ccco3)o2)c(C)n1-c1ccc2c(c1)OCCO2,?,4%,?,7%[11.4 µM],13µM*,-15%
O=C1/C(=C/c2ccco2)Cc2ccccc21,?,-18%,66%,-30%,-3%,?
COc1ccccc1OCC(O)Cn1c(=N)n(Cc2ccccc2)c2ccccc21 (configuration not stated),?,-4%,?,0%,?,?
COc1cccc(-c2nc(-c3ccc(NC(=O)Cc4ccccc4OC)cc3)no2)c1,-9%,-5%,18%,0%,6.3µM*,-4%
COc1ccc(-c2cn3c(C)c(C(=O)NCCN4CCOCC4)sc3n2)cc1,3%,3%,-5%,8%,?,6%
COc1ccc2cc(C3CC(c4ccco4)=NN3C(=O)CCC(=O)O)c(Cl)nc2c1 (configuration not stated),2%,-1%,11%,-33%,0%,?
Cc1ccnc(SC2CC(=O)N(c3ccc(Br)cc3)C2=O)n1 (configuration not stated),·,36%,-2%,50µM*,19%,·
CCC(=O)Nc1ccc(Nc2nc(C)c([N+](=O)[O-])c(Nc3ccc(NC(=O)CC)cc3)n2)cc1,?,-9%,?,8%,10µM*,?
COc1ccc(OC)c(Nc2nc3ccccc3nc2-n2nc(C)cc2C)c1,24%[46.1 µM],·,-13%,10%,·,-3%[46.1 µM]
Cc1ccc(C(=O)Nc2nnc(CC(=O)N/N=C/c3ccc(O)c(O)c3)s2)cc1,·,·,8%,45µM*,-12%,·
Cc1ccc(CSCC(=O)N(C)CC(=O)Nc2ccc(Cl)c(Cl)c2)cc1,?,1%,22%,-1%,4%,-7%
Clc1ccc(-c2cn3nc4c(nc3n2)CCCC4)cc1,0.71µM*,1%,11µM*,?,0%,?
Cc1cc(C)c(C)c(S(=O)(=O)N2CCNCC2)c1C,-7%,10%,-7%,6%,-18%,?
c1csc(-c2nc(N3CCOCC3)c3ccccc3n2)c1,-26%,-28%,?,1%,11µM*,?
CCCNC(=O)CN1C(=O)c2c(c3ccccc3n2C)C1c1ccc(OC)cc1 (configuration not stated),-3%[46.1 µM],·,-20%,-13%,·,·
CCN(c1ccccc1)S(=O)(=O)c1cc(C(=O)NCC(c2ccco2)N2CCCCC2)ccc1C (configuration not stated),?,2%,0%,·,?,?
SMILES,Lassa entry inh,RE007 growth inh,FMDV antiviral,Sm TGR block,HCV inhibitor,Marburg entry inh
Cc1nn2c(=O)cc(COC(=O)c3ccc(NC(=O)c4cccc(Br)c4)cc3)nc2s1,14%[46.1 µM],·,18µM*,-1%,·,·
CN1CCN(C(c2ccc(C(F)(F)F)cc2)c2ccc3cccnc3c2O)CC1 (configuration not stated),7.9µM*,-9%,-28%,0.32µM*,11µM*,?
OCCN1CCN(CCCN2c3ccccc3CCc3ccccc32)CC1,·,6%,?,·,·,·
CCOc1ccc(NC(=O)CN2CCCC2c2cccs2)cc1S(=O)(=O)N1CCCCC1 (configuration not stated),?,-12%,-7%,-28%,?,?
NCCCn1c(C(=O)c2cc(Cl)c(N)c(Cl)c2)c2ccc(C(F)(F)F)cc2[n+]1[O-],·,1%,-22%,45µM*,-7%,·
O=[N+]([O-])c1ccc(N2CCOCC2)c2c1no[n+]2[O-],·,45µM*,10µM*,·,·,·
CCOc1ccccc1NC(=O)Cn1c(=O)n(-c2ccc(C)c(C)c2)c(=O)c2c(C)c(C(=O)N(C)C)sc21,7%[46.1 µM],·,-19%,4%,·,·
Cc1ccc(CS(=O)(=O)c2ccc(C(=O)N3CCN(c4ccccn4)CC3)cc2[N+](=O)[O-])cc1,-24%,-5%,16µM*,32µM*,?,?
CCOC(=O)c1ccc(N2C(=O)CC(NC3CCN(C(=O)c4ccc(F)cc4)CC3)C2=O)cc1 (configuration not stated),6%,0%,1%,50µM*,8%,1%
CCOC(=O)c1ccc(N2C(=O)C3C(C2=O)C(C(=O)c2ccc(Cl)cc2)N2CCCC32)cc1 (configuration not stated),-14%,?,-23%,16µM*,-28%,1%
COc1ccc(N(C)C(=O)c2nc(-c3cccc(F)c3)n3c2CCCCC3)c(OC)c1,-3%[46.1 µM],·,-8%,-2%,·,·
O=C(NCc1ccco1)c1ccccc1NS(=O)(=O)c1cccs1,12%,9%,22%,?,15%,12%
CC(C)(C)c1ccc(/C=N/Nc2ccc(C(=O)O)cc2)cc1,2µM*,?,7.1µM*,-1%,6%,3.7µM*
CCOCCCn1c(SCC(=O)Nc2ccccc2)nc2ccccc2c1=O,?,3%,-20%,-17%,-7%,-20%
CN(C)CCNC(=O)c1onc(CSc2ccc(F)c(F)c2)c1C(=O)NCCN(C)C,·,-15%,-16%,-2%,13µM*,·
COc1ccc(-n2c(SCC(=O)Nc3ccc(C(N)=O)cc3)nc3ccccc3c2=O)cc1OC,4%[46.1 µM],-16%,-3%,-1%,-14%,-25%[46.1 µM]
CCOC(=O)c1c(NC(=O)c2cc(C)on2)sc(C)c1C,-3%[46.1 µM],·,-19%,-1%,·,-14%[46.1 µM]
COc1cccc(N2CCN(c3ncnc4onc(-c5ccc(Cl)cc5)c34)CC2)c1,?,·,-27%,12%,·,·
CC(=NNc1nc2ccccc2s1)c1ccncn1,?,?,0%,·,?,?
Cc1sc(NC(=O)c2cc(-c3ccc(Cl)cc3)nc3ccccc23)c(C(N)=O)c1C,?,-1%,?,-18%,?,?
CN1C(=O)CC(CC(=O)N2CCCCC2CCO)(c2cccc(F)c2)C1=O (configuration not stated),·,·,8%,·,·,·

# Bioassay records (PubChem)
